Measurements reported in PubChem BioAssay (NCATS).
Records with an inconclusive call do not appear. Where a call stands in place of a potency, no number is given. Calls of active or inactive are those of the source. Unless noted, calls follow the shape of the dose curve; as a rule, active = well fitted curve in the direction sought with a large enough effect; inconclusive = small, poorly fitted or top-dose-only effect, or another doubt; inactive = no such curve, though single readings can be large; an effect the other way counts as inactive or inconclusive.

Key:
[1] = target: Calcium and integrin-binding protein 1 (Homo sapiens) (UniProt Q99828); test: Primary qHTS for Identification of Calcium Integrin Binding Protein 1 (CIB1) Competitor (AID 1508620); details: CIB1-GST / FITC-alphaIIb peptide fluorescence polarization; series mostly up to 114 µM;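 also: GST tagged CIB1 binding a fluorescein labelled alphaIIb integrin peptide tracer; top concentration of the series differs between compounds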
How it was run: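 Fluorescence polarization competition: GST-tagged CIB1 (1 uM final) preincubated with compound 15 min at room temperature, then FITC-labelled alphaIIb peptide (100 nM final) added. After 15 min at room temperature, polarization read at Ex 480/Em 540.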

[2] = Primary qHTS for small molecule stabilizers of the endoplasmic reticulum resident proteome: Secreted ER Calcium Modulated Protein (SERCaMP) assay (AID 1508630); details: SH-SY5Y GLuc-SERCaMP (Gaussia luciferase released on ER calcium loss) secretion, thapsigargin, luminescence; series mostly up to 38.4 µM
How it was run: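 GLuc-SERCaMP-expressing SH-SY5Y cells, pretreated 16 h with compound, are challenged with thapsigargin to empty ER calcium stores; after 4 h, coelenterazine is added directly to the medium and luminescence is imaged.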

[3] = Primary qHTS for inhibitors of La Crosse Virus (LACV) - induced cell death in SH-SY5Y cells (AID 1508616); details: SH-SY5Y LACV cytopathicity rescue, ATP luminescence, 6 d; series mostly up to 4.29 µM;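 also: top concentration of the series differs between compounds; higher means more rescue of cells from virus-induced death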
How it was run: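 Readout was luminescence from ATPLite 1step added after a 6-day LACV infection (0.01 MOI) of SH-SY5Y cells that had received pin-transferred compound 24 hr after seeding.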

[4] = A High-Content qHTS Against Drug Library for the Identification of Small Molecules that Inhibit DYT1 Early Onset Primary Dystonia-Associated Cell Pathology (AID 1645839; calls by dose curve); details: HEK293 Flp-In EGFP-delE TorsinA, punctate imaging, 48 h; series mostly up to 46.1 µM
How it was run: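 Flp-In T-REx 293 cells with tetracycline-inducible EGFP-delE hTOR1A (WT EGFP-hTOR1A as reference), 800 cells/well; compound added with tetracycline, 48 h at 37 C. Fixed, permeabilized cells imaged; %pathology (punctate TorsinA) primary, cell count counterscreen.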

Sequence of Calcium and integrin-binding protein 1 (Homo sapiens) (Q99828 whole entry, looked up): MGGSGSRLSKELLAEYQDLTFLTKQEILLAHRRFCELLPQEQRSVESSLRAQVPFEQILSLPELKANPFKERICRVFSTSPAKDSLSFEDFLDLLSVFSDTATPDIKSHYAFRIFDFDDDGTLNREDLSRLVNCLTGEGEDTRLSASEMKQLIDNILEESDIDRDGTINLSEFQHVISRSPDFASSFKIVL

| Structure (SMILES) | Potency [1] | Potency [2] | outcome [3] | Potency [4] |
| --- | --- | --- | --- | --- |
| Cc1oc(-c2ccccc2)nc1CCC(=O)c1ccc(CC2SC(=O)NC2=O)cc1 (centres undefined) | inactive | inactive | – | – |
| CCCCCCCCCCCCCCCC[n+]1ccccc1 | – | inactive | – | – |
| CCC1(c2cnc[nH]2)Cc2ccccc2C1 | – | – | inactive | inactive |
| Nc1c2ccccc2nc2ccccc12 | inactive | inactive | – | inactive |
| CCOC(=O)Cn1cccc1-c1nc(-c2ccc(OC)cc2)c(-c2ccc(OC)cc2)s1 | inactive | inactive | – | – |
| COc1ccc(-n2nc(CCC(=O)N(C)O)cc2-c2ccc(Cl)cc2)cc1 | inactive | inactive | – | – |
| CC(=O)CC/C=C(\C)CC/C=C(\C)CC/C=C(\C)CCC=C(C)C | inactive | – | – | inactive |
